A selection: hits, their analogues and other compounds. The true share with any hit is near 4.1%.
Bfl-1 A1 inh: inhibitors of the anti-apoptotic protein A1, read as caspase activation; caspase activation, % (concentration not given with the values); MEF A1-2A-BIM cells, Caspase-Glo 3/7 luminescence, 3 h; percent of clofoctol response, vehicle zero; 330,000 tested, 0.066% active; AID 2462;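 active = over half of replicate activation scores above 10%, or exactly half above 10 with the replicate mean above 10; inconclusive = replicate mean below 10 yet half the replicates above 10; inactive = over half of replicates below 10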
CSC inhib: blocks cancer stem cells; 300,000 tested, 1.1% active; inhibition, % at 7.5 µM; cancer stem cell-like cells viability, luminescence; AID 2717; in the data active = inhibition above about 75%; inconclusive = no clear call, values can overlap the other calls; tested in HMLE shEcad cells
aSyn 5UTR inh: MLPCN primary screen, SNCA 5' untranslated region. inhibition, % (tested at 7.5 µM). 300,000 tested, 0.82% active. alpha-synuclein 5'UTR reporter, inhibitor activity; in the data active = inhibition above about 60%; inconclusive = no clear call, values can overlap the other calls;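 also: H4 neuroglioblastoma cells stably carrying SNCA 5'UTR luciferase fusion; 0% = DMSO wells and 100% = positive control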
Mdm2-MdmX inh: inhibitors of human Mdm2/MdmX interaction; inhibition, % at 8 µM; O15151+Q00987; 330,000 tested, 3% active; SaOS-2 split-luciferase Mdm2/MdmX complementation, luminescence; AID 485346;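 active = inhibition of at least 50% at 8 µM in the primary screen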
Target sequence (O15151 whole entry, looked up): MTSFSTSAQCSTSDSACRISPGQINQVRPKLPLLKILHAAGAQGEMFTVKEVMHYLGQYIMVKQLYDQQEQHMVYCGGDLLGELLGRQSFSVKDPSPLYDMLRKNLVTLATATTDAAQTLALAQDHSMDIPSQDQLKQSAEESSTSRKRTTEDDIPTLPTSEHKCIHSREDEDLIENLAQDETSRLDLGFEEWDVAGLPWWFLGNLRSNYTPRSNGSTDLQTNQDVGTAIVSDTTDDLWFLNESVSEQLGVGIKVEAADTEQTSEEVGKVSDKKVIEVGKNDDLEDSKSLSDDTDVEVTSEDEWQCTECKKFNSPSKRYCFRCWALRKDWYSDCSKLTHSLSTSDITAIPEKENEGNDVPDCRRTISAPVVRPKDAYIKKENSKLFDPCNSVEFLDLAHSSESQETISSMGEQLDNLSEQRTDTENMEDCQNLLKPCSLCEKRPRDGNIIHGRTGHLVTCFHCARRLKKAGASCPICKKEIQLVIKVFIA
Target sequence (Q00987 whole entry, looked up): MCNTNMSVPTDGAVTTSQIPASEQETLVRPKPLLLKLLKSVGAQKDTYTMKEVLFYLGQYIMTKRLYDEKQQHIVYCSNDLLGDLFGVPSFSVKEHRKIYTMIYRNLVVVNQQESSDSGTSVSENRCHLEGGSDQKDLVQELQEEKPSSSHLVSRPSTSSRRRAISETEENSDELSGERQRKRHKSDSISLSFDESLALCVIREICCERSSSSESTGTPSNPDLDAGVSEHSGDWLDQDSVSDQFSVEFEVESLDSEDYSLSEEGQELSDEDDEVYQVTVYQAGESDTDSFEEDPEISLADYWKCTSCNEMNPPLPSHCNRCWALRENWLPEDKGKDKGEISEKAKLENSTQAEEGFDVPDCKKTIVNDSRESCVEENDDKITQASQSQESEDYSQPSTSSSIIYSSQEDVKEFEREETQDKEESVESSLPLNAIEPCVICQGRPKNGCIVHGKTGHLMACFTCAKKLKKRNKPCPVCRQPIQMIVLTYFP
Beta cell apopt: beta cell apoptosis inhibition | AID 435005 | INS-1E cytokine-induced death, ATP luminescence, 48 h; percent of positive-control rescue, neutral wells zero | protection from apoptosis, % (test concentration not listed) | 300,000 tested, 0.8% active;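 active = Every replicate reaches about 75%, or at least half do and their mean reaches it too, limit read from the data; inconclusive = At least half of replicates reach the limit but their mean does not; inactive = Under half of replicates reach the limit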;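 also: 0% = cytokine-treated negative control wells and 100% = positive control rescue; higher means more ATP so stronger rescue from cytokine killing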
An asterisk follows results filed as active; ? = inconclusive; . = no result shown.

SMILES | Bfl-1 A1 inh | CSC inhib | aSyn 5UTR inh | Mdm2-MdmX inh | Beta cell apopt
Cc1ccc(C(=O)Nc2ncc([N+](=O)[O-])s2)cc1 | -7.8 | 37.1 | 68.9* | . | 68.0
OCC1(Cc2ccc(Cl)cc2)CCN(CCCc2ccccc2)CC1 | -0.4 | -11.4 | 8.1 | 31.8 | -4.5
O=C(NCc1cccnc1)c1ccc(COc2ccccc2Cl)cc1 | -0.6 | 7.5 | -0.5 | 19.3 | 102.9*
CCC(=O)NC(c1ccc(OC)c(OC)c1)c1cc(Cl)c2cccnc2c1O (stereo not drawn) | . | . | 111.1* | . | .
CCOC(=O)c1c(NC(NC(=O)C(C)C)C(Cl)(Cl)Cl)sc2c1CCC2 (stereo not drawn) | 0.0 | 100.6* | 25.2 | -25.7 | 5.3
CCOC(=O)c1nn(-c2ccccc2)c(-c2ccccc2)c1C(=O)c1ccccc1 | 0.9 | 5.5 | 33.1 | -11.2 | 1.5
Oc1c(Cl)cc(CN2CCCCC2)c2cccnc12 | -0.2 | 87.0* | 38.5 | 45.6 | 111.2*
Oc1cccc2ccc(/C=C/c3ccccc3Br)nc12 | -8.0 | 97.2* | 33.2 | -12.5 | 38.8
COc1ccccc1N1C(C)=CC(=C(C#N)c2nc3ccccc3s2)C=C1C | 0.3 | 32.1 | 4.8 | 37.2 | 128.4*
CCOC(=O)C1=C(C)NC(=S)NC1c1ccc(OCC(=O)N2CCCCC2)cc1 (stereo not drawn) | 0.3 | -0.3 | -13.6 | -4.7 | .
Fc1ccc(Nc2nc(N3CCOCC3)nc(N3CCOCC3)n2)cc1 | 0.0 | -14.6 | 7.8 | 33.1 | -5.9
CCC1CCCCN1C(=O)c1cc(COc2ccc(-n3cncn3)cc2)on1 (stereo not drawn) | -0.1 | -13.0 | 3.0 | 6.7 | 103.7*
Cc1ccc(C2=CC(c3ccc(N(C)C)cc3)n3nnnc3N2)cc1 (stereo not drawn) | -0.5 | 1.3 | -37.5 | -22.3 | 108.3*
Cc1cccc(N2CN(S(=O)(=O)c3cccc([N+](=O)[O-])c3)c3nc4ccccc4nc32)c1 | 4.8 | -12.4 | . | 0.3 | -4.4
Cc1cccc(N/N=C/c2ccccc2O)c1 | -0.6 | 94.1* | -182.0 | -67.6 | -1.4
CCCCCCCCCCS(=O)(=O)N/N=C/c1ccc([N+](=O)[O-])cc1 | -2.0 | 86.0* | 15.6 | 2.6 | 4.6
O=S(=O)(Nc1cccc(S(=O)(=O)N2CCCCCC2)c1)c1ccc(F)cc1F | -0.9 | -7.1 | . | 2.8 | 0.3
O=[N+]([O-])c1ccc(-c2cnc3ccccc3n2)cc1 | -3.9 | 1.8 | -124.4 | -13.3 | 0.1
Cc1ccc(CSc2nnc(SCC(=O)N/N=C/c3ccc(C(=O)O)cc3)s2)cc1 | -4.2 | 0.9 | 69.5* | 1.3 | -0.4
Cc1cc2oc(=O)c(CC(=O)NCCCO)c(C)c2c2occ(C(C)(C)C)c12 | 1.5 | 21.4 | -45.5 | 23.1 | -9.0
O=C(CC1SC(=Nc2ccccc2)N(CCc2c[nH]c3ccccc23)C1=O)Nc1ccccc1F (stereo not drawn) | -0.9 | 81.1* | -28.0 | 27.7 | -4.3
Cc1cccc(NC(=S)N/N=C/c2cccc(O)c2)c1C | 0.0 | 80.5* | -36.7 | 42.6 | 2.1
CCOC(=O)C1=NN(C(=O)c2cccc(Br)c2)C(O)(C(C)(C)C)C1 (stereo not drawn) | 0.0 | 2.4 | 104.7* | 7.2 | .
CC(=O)Nc1ccc(NC(=O)CN(c2cccc([N+](=O)[O-])c2)S(C)(=O)=O)cc1 | 0.2 | -17.4 | 68.6* | -9.2 | 107.5*
O=C1/C(=N\S(=O)(=O)c2cccs2)C([n+]2cccc(Cc3ccccc3)c2)=C([O-])c2ccccc21 | -0.2 | 53.6 | 84.7* | 24.8 | 101.1*
SMILES | Bfl-1 A1 inh | CSC inhib | aSyn 5UTR inh | Mdm2-MdmX inh | Beta cell apopt
CC(=O)NC(C)c1cc(Cl)c2cccnc2c1O (stereo not drawn) | -1.0 | 47.2 | . | 39.7 | 92.4*
O=C(Cn1c2ccccc2c(=O)c2ccccc21)N/N=C/c1ccc(N2CCCC2)c([N+](=O)[O-])c1 | 1.2 | 112.6* | 111.0* | . | 30.5
Cc1nc2ccccc2n1Cc1ccc(Br)cc1 | -0.4 | -1.2 | -25.8 | -0.2 | 96.1*
O=C(O)/C=C\C(=O)Nc1ccc(N2CCN(c3ccc(Cl)cc3)CC2)cc1 | -0.5 | 49.7 | -21.2 | -23.6 | 5.1
CCOC(=O)[C@@H]1[C@H]2COc3cc(OC)ccc3[C@@H]2N2C(=O)N(c3ccccc3)C(=O)[C@@]12C | 1.4 | -15.1 | . | 0.5 | -2.2
COc1ccc(CN(C)C(=O)c2cccc(Oc3ccccc3)c2)c(OC)c1OC | 0.5 | 5.7 | 12.1 | 17.6 | 1.8
O=C(Nc1cccc(NC(=O)c2cccc([N+](=O)[O-])c2)n1)c1cccc([N+](=O)[O-])c1 | -0.1 | 0.0 | -47.8 | 22.5 | 6.6
CCN(CC(=O)Nc1ccccc1C(F)(F)F)C(=O)C1CSC2(C)CCC(=O)N12 (stereo not drawn) | 0.9 | -14.3 | 14.4 | 8.5 | -1.6

Bioassay records as filed in PubChem BioAssay.
